Experimental data taken from PubChem BioAssay AID743279 (National Center for Advancing Translational Sciences (NCATS), 2014).
Screen size: about 360,000 compounds; about 17,000 (4.7%) were called active. Roughly 5% stayed inconclusive and do not appear here. Rule as the data show it: active = activity change below about -50%; inconclusive = mostly about -30% to -49%; inactive = weaker than that. The list comes from a sample in which actives are over-represented; it also holds similar structures and randomly drawn compounds.

Experiment: qHTS for Inhibitors of Inflammasome Signaling: IL-1-beta AlphaLISA Primary Screen
Settings: THP-1 LPS/ATP IL-1B secretion, 16 h; at 57.5 µM, active compounds read low
Outline: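 Secreted IL-1B measured by AlphaLISA bead assay after 16 h compound exposure of THP-1 cells; compounds (final up to 57.5 uM) added 1 h before LPS (250 ng/mL) and ATP (1.25 mM) stimulation; lower signal means less secretion.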
% is scaled to controls: 0 for no effect and ±100 for the full control effect.

Row | SMILES | activity change
1 | COc1ccc(NC(=O)CSc2nnc(-c3ccccc3F)n2C2CC2)cc1S(N)(=O)=O | 15.5% (inactive)
2 | COc1ccc(-c2nc3cnccn3c2NC(C)(C)CC(C)(C)C)cc1O | -71.3% (active)
3 | CCC(=O)Nc1ccc(C(=O)CSc2nnc(CNc3ccc(Cl)cc3)o2)cc1OC | -55.7% (active)
4 | O=C(Nc1cccc(Br)c1)C1CC(=O)N(C2CCCC2)C1 (stereo unspecified) | 15.6% (inactive)
5 | CC1(C)C(=O)Nc2ccccc2N1C(=O)COC(=O)Cn1cnc2ccccc2c1=O | 7.25% (inactive)
6 | O=S(=O)(NCC1CCCO1)c1ccc2ccccc2c1 (stereo unspecified) | 1.02% (inactive)
7 | COc1cc2c(cc1OC)CN(C(=O)c1ccc(S(=O)(=O)N3CCCCCC3)cc1)CC2 | -4.82% (inactive)
8 | CCn1nc(C)c(/C=N/NC(=O)Cc2ccc(Cl)cc2)c1C | 14.8% (inactive)
9 | CC1(C)CN(Cc2cccnc2)C(=O)[C@H]1CC(=O)Nc1ccc(Br)cc1 | 24.4% (inactive)
10 | CCCS(=O)(=O)NC(=O)C1(C)CCCN(C(=O)c2cccs2)C1 (stereo unspecified) | 1.15% (inactive)
11 | Cc1ccc(Nc2nc(CSc3nnc(-c4ccncc4)n3-c3ccccc3C)cs2)cc1 | -74.1% (active)
12 | O=C(/C=C/c1ccco1)Nc1ccc(Oc2ccccc2)cc1 | -58.1% (active)
13 | Cc1ccc(S(=O)(=O)Nc2ccccc2CNc2c(C)n(C)n(-c3ccccc3)c2=O)cc1 | -4.94% (inactive)
14 | COC(=O)[C@]12CCCCC=C1N(CCC1=CCCCC1)C(=O)[C@H](CC(=O)N1CCSCC1)C2 | -3.86% (inactive)
15 | COc1cccc(NC(=O)COC(=O)/C=C/c2ccco2)c1 | 19.5% (inactive)
16 | CC(=O)C1=C(O)C(=O)N(c2ccc(S(N)(=O)=O)cc2)C1c1ccccc1F (stereo unspecified) | 7.68% (inactive)
17 | CCN(CC)CC1(O)CCN(C(=O)c2ccc(Cl)c(Cl)c2)CC1 | 12.6% (inactive)
18 | CC(Oc1ccc(Cl)cc1)c1ccnn1S(C)(=O)=O (stereo unspecified) | -4.95% (inactive)
19 | OC(CNCCc1ccc(Cl)cc1Cl)COc1ccccc1 (stereo unspecified) | -91.8% (active)

Row | SMILES | activity change
20 | O=C(OCc1cn(-c2ccc(Cl)c(Cl)c2)nn1)c1ccccc1Cl | -2.76% (inactive)
21 | CCC(=O)Nc1nc(OC)cc(OC)n1 | 5.6% (inactive)
22 | CCOc1cc(/C=N/NC(=O)CN2CCCCC2)ccc1O | 2.69% (inactive)
23 | Cc1cc(C)cc(NS(=O)(=O)Cc2ccccc2)c1 | -5.28% (inactive)
24 | COc1ccccc1CNC(=O)C1CCN(S(=O)(=O)c2ccc3c(c2)CC(C)N3C(=O)C2CC2)CC1 (stereo unspecified) | -26% (inactive)
25 | CCCc1cc(-c2nc(-c3ccc(C)cc3)cs2)ccn1 | 19.6% (inactive)
26 | O=[N+]([O-])c1ccc(O)c(/C=N/Nc2ccccc2[N+](=O)[O-])c1 | -51.4% (active)
27 | CCCNC(=O)C1(C)CCN(C(=O)c2ccccc2OC(F)(F)F)C1 (stereo unspecified) | 15.8% (inactive)
28 | Cc1nc(C(F)(F)F)ccc1C(=O)N1CCC1(C)C(=O)NS(=O)(=O)c1ccccc1Cl (stereo unspecified) | 27.9% (inactive)
29 | COc1ccc(NC(=O)C(c2ccncc2)n2c(=O)c(-c3cc4ccccc4[nH]3)nc3ccccc32)cc1 (stereo unspecified) | -12% (inactive)
30 | Cc1ccc(S(=O)(=O)Nc2ccc3c(c2)C(=O)N([C@H](C)CO)C[C@@H](C)[C@@H](CN(C)C(=O)Nc2cccc4ccccc24)O3)cc1 | -20.3% (inactive)
31 | Cc1ccc(-c2ccc(CN3C(C(C)C)C(=O)N(Cc4cn(CCC5OCCO5)nn4)CCS3(=O)=O)cc2)cc1 (stereo unspecified) | 14.8% (inactive)
32 | CCOc1ccc(S(=O)(=O)Nc2nccs2)cc1 | -1.81% (inactive)
33 | CCOC(=O)C(=Cc1ccccc1OC)C(=O)OCC | -99.3% (active)
34 | CC(=O)Nc1cnc(-c2ccc(O)cc2C)cn1 | -15.7% (inactive)
35 | CCCCCCCCn1c2c(c(=N)c3c1CCC3)CCCC2 | -89.8% (active)
36 | COc1ccc(C(C(=O)Nc2c(C)cccc2C)N2CCN(c3ccc(C)cc3)CC2)cc1 (stereo unspecified) | -9.64% (inactive)
37 | COC[C@@H]1NS(=O)(=O)c2ccc(Br)cc2O[C@H]1c1ccccc1 | 2.65% (inactive)
38 | O=C(COC(=O)Cn1cnc2ccccc2c1=O)NCc1ccccc1Cl | 12.2% (inactive)

Row | SMILES | activity change
39 | CC1(C(=O)Nc2cccnc2)Cc2c(-c3ccccc3)ccnc2O1 (stereo unspecified) | -18% (inactive)
40 | CN(C)CCCN1C(=O)CSC1c1ccc([N+](=O)[O-])cc1 (stereo unspecified) | 36.5% (inactive)
41 | CC(=O)Oc1ccc(-c2nc3c(C)cccc3c(=O)o2)cc1 | 24.4% (inactive)
42 | CCOC(=O)c1cccc(NC(=O)CN2C(=O)C3CC=CCC3C2=O)c1 (stereo unspecified) | 14.4% (inactive)
43 | O=c1[nH]c(CCl)nc2cc(-c3ccc(Cl)cc3)sc12 | -93.8% (active)
44 | CC1=C(C(=O)N(C(C)C)C(C)C)CC(CC(=O)NCC2CCCCC2)C(=O)N1Cc1ccccc1 (stereo unspecified) | -28.7% (inactive)
45 | Cc1ccc(C(=O)NCCc2nnc(SCC(=O)Nc3cccc(C(=O)O)c3)n2C)cc1 | 3.07% (inactive)
46 | Cc1ccc(NC(=O)O/N=C/c2cccc([N+](=O)[O-])c2)cc1 | -1.61% (inactive)
47 | c1ccc2c(C[n+]3csc4ccccc43)cccc2c1 | -14.6% (inactive)
48 | CCOc1ccc(C(O)Cn2c(=N)n(CCN3CCCCC3)c3ccccc32)cc1 (stereo unspecified) | -60.3% (active)
49 | O=C(/C=C/NNC(=O)c1cccc(Br)c1)c1ccccc1 | -15.9% (inactive)
50 | CC(C)CNS(=O)(=O)c1ccc(C(=O)Nc2ccc3c(c2)OCO3)cc1 | -5.7% (inactive)
51 | O=C(CSCc1ccccc1)Nc1ccccc1 | 0.36% (inactive)
52 | CC(C)C[C@@H]1COc2cc(N3CCC[C@@H]3CO)ccc2S(=O)(=O)N1 | 24.4% (inactive)
53 | CN1CN(C)c2ccc([N+](=O)[O-])c3cccc1c23 | -18.1% (inactive)
54 | CCC(=O)c1ccc(OCC(O)CN2CCN(c3cccc(C(F)(F)F)c3)CC2)cc1 (stereo unspecified) | -11.4% (inactive)
55 | CCN(CC)S(=O)(=O)c1ccc(NC(=O)c2cccnc2Cl)c(NC(=O)c2cccnc2Cl)c1 | -102% (active)
56 | CCCCCn1nnnc1C1c2ccccc2C(=O)N1Cc1ccco1 (stereo unspecified) | 0% (inactive)
